PubChem BioAssay (NCI)
This is part of a sample that, as a whole, favours compounds with a hit. Of some 79,000 tested, about 15% had one in any assay. Unmarked numbers belong to inactive results. Calls of active or inactive are those of the source. Rule as the data show it: active = growth inhibition above about 70%; inactive = the rest.

What was measured:
[1] = NCI Yeast Anticancer Drug Screen. Data for the rad50 strain (AID 155);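 also: 0% = growth of vehicle-only cultures of the same strain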; settings: S. cerevisiae rad50 strain growth inhibition, hits give high values
Procedure, shortened: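 Inhibition values express reduced yeast growth in compound-treated cultures relative to vehicle-treated controls.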

[2] = NCI Yeast Anticancer Drug Screen. Data for the mec2-1 strain (AID 157); settings: S. cerevisiae mec2-1 strain, hits give high values
Procedure, shortened: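 Readout is yeast growth inhibition, normalised to vehicle-treated controls, in the mec2-1 strain exposed to compound.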

[3] = NCI Yeast Anticancer Drug Screen. Data for the sgs1 mgt1 strain (AID 161);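 also: 0% = growth of cultures given vehicle only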; settings: S. cerevisiae sgs1 mgt1 strain, hits give high values
Procedure, shortened: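 This yeast growth screen uses a strain with defined DNA-repair lesions; compound-treated growth is compared with vehicle-treated growth.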

[4] = NCI Yeast Anticancer Drug Screen. Data for the cln2 rad14 strain (AID 165);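 also: 0% = growth equal to vehicle treated cultures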; settings: S. cerevisiae cln2 rad14 strain, hits give high values
Procedure, shortened: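 Relative to vehicle controls, growth inhibition of compound-treated cln2 rad14 yeast was recorded.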

[5] = NCI Yeast Anticancer Drug Screen. Data for the bub3 strain (AID 167); settings: S. cerevisiae bub3 mutant strain, hits give high values
Procedure, shortened: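 Steps: expose the mutant yeast strain to compound; grow alongside vehicle-treated cultures; measure growth; express inhibition against the vehicle cultures.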

[6] = NCI Yeast Anticancer Drug Screen. Data for the mlh1 rad18 strain (AID 175); settings: S. cerevisiae mlh1 rad18 strain growth inhibition, hits give high values
Procedure, shortened: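 Test agents were incubated with a yeast strain of defined genotype (DNA damage repair defect). Inhibition of growth was derived by comparison with vehicle-exposed cultures.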

[7] = at 5.0 µM (retest, dose inferred, filed as 0.5)
[8] = at 50.0 µM (retest, dose inferred, filed as 5.0)

Compound	growth inhibition [1, 7]	growth inhibition [1, 8]	growth inhibition ([1]; at 50.0 µM)	growth inhibition [2, 7]	growth inhibition [2, 8]	growth inhibition ([2]; at 50.0 µM)	growth inhibition [3, 7]	growth inhibition [3, 8]	growth inhibition ([3]; at 50.0 µM)	growth inhibition [4, 7]	growth inhibition [4, 8]	growth inhibition ([4]; at 50.0 µM)	growth inhibition [5, 7]	growth inhibition [5, 8]	growth inhibition ([5]; at 50.0 µM)	growth inhibition [6, 7]	growth inhibition [6, 8]	growth inhibition ([6]; at 50.0 µM)
O=[N+]([O-])/C=C\c1csc2ccccc12	94% (active)	99% (active)	99.2% (active)	96% (active)	98% (active)	99.6% (active)	97% (active)	99% (active)	99.5% (active)	81% (active)	99% (active)	99.3% (active)	92% (active)	99% (active)	99.3% (active)	92% (active)	99% (active)	99.3% (active)
CC(=O)C(C(=O)CCSCCO)C(SCCO)c1ccc(Cl)c(Cl)c1 (configuration not stated)	-1%	64%	59.4%	-3%	63%	79% (active)	-1%	81% (active)	71.8% (active)	-4%	55%	40.1%	-6%	70% (active)	62.4%	-3%	73% (active)	73.8% (active)
Cc1ccc(S(=O)(=O)/C=C/C(=O)c2ccc3ccccc3c2)cc1	83% (active)	86% (active)	97.2% (active)	96% (active)	95% (active)	98.4% (active)	84% (active)	96% (active)	95.9% (active)	20%	91% (active)	96.5% (active)	47%	96% (active)	94.5% (active)	88% (active)	95% (active)	97.1% (active)
CCOC(=O)/C=C(/Cl)C(=O)OCC	12%	98% (active)	98.5% (active)	5%	99% (active)	99.4% (active)	7%	98% (active)	99.5% (active)	1%	99% (active)	99% (active)	18%	99% (active)	99.2% (active)	6%	99% (active)	99.1% (active)
BrCc1ccc2ccc3ccc(CBr)nc3c2n1	2%	83% (active)	69.7%	11%	91% (active)	43.5%	11%	95% (active)	63.9%	-12%	89% (active)	24.8%	-4%	94% (active)	45%	8%	95% (active)	64.8%
Cc1ccc(C2(O)CC(c3ccc([N+](=O)[O-])o3)=NN2C(=O)COc2ccc(Cl)cc2)cc1 (configuration not stated)	46%	46%	6.1%	29%	29%	51.9%	39%	39%	52.6%	11%	11%	70.3% (active)	10%	10%	37.6%	43%	43%	34.3%
O=C1C=CC(=NN=C(c2ccccc2)c2ccccc2)C=C1	-27%	-1%	55%	-16%	-21%	54.5%	-21%	-10%	38.1%	-27%	-17%	44%	-14%	-22%	63.9%	-38%	-2%	53%
COc1ccc(C(=O)CCc2c[nH]c3ccccc23)c(O)c1	2%	43%	-1.85%	-9%	22%	13.8%	11%	46%	36%	22%	72% (active)	14.2%	12%	79% (active)	23.5%	-9%	79% (active)	-13.3%
O=C1c2cc(O)ccc2C(=O)c2c1ccc(O)c2O	11%	98% (active)	98.7% (active)	14%	99% (active)	97.2% (active)	12%	98% (active)	96.5% (active)	12%	97% (active)	90.7% (active)	4%	98% (active)	97.8% (active)	4%	99% (active)	98.2% (active)
CC(=O)Oc1ccc(C(C)(C)CC(C)(C)C)cc1	-1%	62%	72.2% (active)	-1%	41%	95.3% (active)	-1%	26%	94.8% (active)	-3%	42%	86.3% (active)	0%	55%	85.8% (active)	-1%	42%	89.5% (active)
COc1cc2c(cc1OC)-c1nc(Nc3ccccc3)sc1CC2	-6%	92% (active)	43.4%	-1%	94% (active)	86.7% (active)	-3%	88% (active)	82% (active)	5%	88% (active)	29.1%	1%	92% (active)	78.5% (active)	-4%	95% (active)	93% (active)
Cc1cccc(NC(=O)CCc2ccc(Cl)cc2)n1	2%	1%	6.3%	-17%	-6%	2.55%	2%	13%	0.2%	-6%	-15%	41.8%	-1%	0%	9.9%	8%	-7%	-2.8%
COc1ccc(N=Nc2ccc3oc(=O)c(C(=O)Nc4ccc(OC)cc4)cc3c2)cc1	24%	97% (active)	94.8% (active)	14%	97% (active)	95.3% (active)	14%	98% (active)	95.5% (active)	26%	94% (active)	94.3% (active)	-25%	92% (active)	95.3% (active)	36%	97% (active)	95.1% (active)
O=[N+]([O-])C1(CO)COC(CCc2ccccc2)OC1 (configuration not stated)	-2%	5%	67.7%	0%	3%	78.2% (active)	2%	5%	82.3% (active)	2%	3%	97.5% (active)	-2%	-3%	65.5%	0%	3%	98.4% (active)
CN(C)c1cc(N(C)C)c2cc(-c3ccccc3)sc2n1	11%	98% (active)	75.7% (active)	3%	99% (active)	17.2%	5%	95% (active)	94.6% (active)	-11%	82% (active)	7.65%	-5%	93% (active)	64%	1%	94% (active)	63%
COc1ccc(NC(=O)CSC(N)=O)cc1	5%	12%	49.1%	-1%	20%	23.2%	3%	18%	64.1%	0%	-5%	21.9%	3%	25%	53%	3%	12%	51.6%
OC(CBr)C[n+]1cccc2cc(Cl)ccc21 (configuration not stated)	6%	5%	-40%	1%	3%	-13.4%	-1%	9%	-28.6%	-1%	-6%	39.8%	-1%	6%	2.8%	2%	-2%	-5.8%
C1=C(c2ccccc2)[P+](c2ccccc2)(c2ccccc2)C=C(c2ccccc2)[P+]1(c1ccccc1)c1ccccc1	87% (active)	98% (active)	99.3% (active)	89% (active)	99% (active)	99.7% (active)	89% (active)	99% (active)	99.2% (active)	44%	98% (active)	98.2% (active)	83% (active)	99% (active)	99.2% (active)	83% (active)	99% (active)	99.2% (active)
O=C1CC(=Nc2ccc([N+](=O)[O-])cc2)NN1c1c(Cl)cc(Cl)cc1Cl	-20%	47%	90.7% (active)	-24%	69%	92% (active)	-15%	96% (active)	92.7% (active)	-15%	57%	89.4% (active)	-24%	95% (active)	91.7% (active)	-65%	89% (active)	89.5% (active)
